From PubChem
In the library only some 21% were active in any assay of this set; here they are far more common.
Cycloheximide cs: Cycloheximide Counterscreen for Small Molecule Inhibitors of Shiga Toxin. max response, %. actives 12% (n = 300,000). AID 2314, 2010. cell reporter, cycloheximide protein synthesis inhibition counterscreen; in the data active = max response mostly above about 13%, no sharp cut-off; inactive = mostly below about 14%; note: read at 38.3 µM for the half of the compounds with a filed dose; 0% is about no effect
Pf growth 48h: Primary qHTS for delayed death inhibitors of the malarial parasite plastid, 48 hour incubation | actives 5.9% (n = 310,000) | P. falciparum luciferase growth in erythrocytes, 48 h | Potency, µM (titrated, usually from 28.7 µM), inactives show top-dose activity change, negative = inhibition, hits mostly inhibitors; note: potency is the fitted concentration of half-maximal effect; % is set by controls: 0 for no effect and ±100 for the full control effect
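Growth was read as firefly luciferase luminescence after a 48 h, 37 C, 5% CO2 exposure of compounds to reporter-bearing P. falciparum cultures (0.1% parasitemia, 2% hematocrit final) in Albumax-supplemented RPMI 1640.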
Sm TGR inh: qHTS Assay for the Inhibitors of Schistosoma Mansoni Peroxiredoxins. Schistosoma mansoni thioredoxin glutathione reductase (TGR), Q962Y6. actives 3% (n = 360,000). Potency, µM (titrated, usually from 114 µM), without a hit: at the highest dose activity change, negative = inhibition, actives largely listed as inhibitors. purified TGR, DTNB reduction, TNB absorbance 405 nm; note: potency is the fitted concentration of half-maximal effect; % is set by controls: 0 for no effect and ±100 for the full control effect; nearly all actives have a fitted effect of over 60% in size
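First, TGR (20 nM dispensed) and NADPH were mixed with compound. Second, a 15 min room-temperature incubation followed. Third, further NADPH and then DTNB were added to start the reaction. Finally, TNB absorbance was monitored kinetically.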
NS1 function inh: qHTS Assay for Inhibitors of Influenza NS1 Protein Function; actives 0.4% (n = 270,000); Potency, µM (doses to about 46.1 µM), for inactives: at the highest dose activity, positive = more growth; AID 2326, 2010; calls by dose curve; note: potency is the fitted concentration of half-maximal effect; actives are rising curves; nearly all actives have a fitted effect of over 50% in size
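Recovery from NS1-induced slow growth read by OD600 in budding yeast switched to galactose assay medium (pH 6.0, -URA) at 1:100 dilution. Compound 23 nl per well; the matching strain lacking NS1 serves as control.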
Shiga toxin inh: A qHTS for Small Molecule Inhibitors of Shiga Toxin; Vero cells, Shiga toxin protein synthesis inhibition reporter; inhibition, % at 38.7 µM; actives 9.2% (n = 290,000); AID 2315, 2010; in the data active = inhibition mostly above about 28%, no sharp cut-off; inactive = mostly below about 43%; note: 0% is about no effect
Pf growth 96h: Primary qHTS for delayed death inhibitors of the malarial parasite plastid, 96 hour incubation | P. falciparum luciferase reporter growth, 96 h | actives 6.9% (n = 320,000) | Potency, µM (top dose mostly 28.7 µM), for the others: top-dose activity change, negative = inhibition, actives largely listed as inhibitors | AID 504834, 2011; note: potency is the fitted concentration of half-maximal effect; % is set by controls: 0 for no effect and ±100 for the full control effect
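96 h incubation, 37 C, 5% CO2, of luciferase-reporter P. falciparum-infected RBCs (2% hematocrit, 0.05% parasitemia final) with test compounds; endpoint luminescence.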
Numbers without * were called inactive; ? = inconclusive; · = no result shown; ! = not active in a repeat; [ ] = dose if it differs, or a comment. Unless noted, calls come from the whole dose curve; as a rule, active = well fitted curve in the direction sought with a large enough effect; inconclusive = small, poorly fitted or top-dose-only effect, or another doubt; inactive = no such curve, though single readings can be large; an effect the other way counts as inactive or inconclusive.

SMILES	Cycloheximide cs	Pf growth 48h	Sm TGR inh	NS1 function inh	Shiga toxin inh	Pf growth 96h
CCCCOC(=O)c1ccc(NC(=O)c2cc(Cl)c(Cl)cc2C(=O)O)cc1	32*	1%	?	4%	66*	53%[5.75 µM]
O=C(CC12CC3CC(CC(C3)C1)C2)NCO	0	29%	3%	11%	27	7%[5.75 µM]
COc1cccc(C(=O)N(Cc2ccco2)c2c(N)n(Cc3ccccc3)c(=O)[nH]c2=O)c1	·	-28%	45µM*	·	·	?
COc1ccc(/C=N\NC(=O)c2ccccc2F)cc1COc1ccc(F)cc1F	24*	?	-11%	-40%	32*	?
Cc1cc(-c2nc3ccccc3s2)ccc1NC(=O)c1cc(Cl)ccc1Cl	·	·	8%	·	·	·
CCCc1nnc(SCC(=O)NC2CCCCC2)n1CCOC	1	22%	10%	20%	-1	103%
Cc1cc(C)c2nc(N(CCCN(C)C)C(=O)c3ccc4c(c3)OCCO4)sc2c1	·	10µM*	-4%	·	·	7.4µM*
CC1CCc2nc3ncn(CC(=O)Nc4cccc(C#N)c4)c(=O)c3cc2C1 (centres undefined)	·	·	-4%	·	·	·
CC1CCc2nc(NC(=O)C3CC3)sc2C1 (centres undefined)	51*	113%	-10%	-5%	82*	·
COC1=C(Nc2ccc(OC)cc2)C(=O)c2ccccc2C1=O	52*	2.3µM*	-1%	2%	133*	?
Cc1cc(C)c(OCCCCN2CCNCC2)c(C)c1	-3	?	2%	1%	-7	3.3µM*
Oc1ccc(/C=N/Nc2cc(N3CCCC3)nc(N3CCCC3)n2)cc1	3	?	5%	15%	12	2.1µM*
Cc1cc(N2CCC(C(=O)Nc3ccc(F)cc3)CC2)nc(-c2ccccc2)n1	-3	-15%	-24%	-39%	-12	·
CC(C)(C)c1nn(-c2ccccc2)c2[nH]c(=O)c(CNCc3ccc4c(c3)OCO4)cc12	5	·	0%	-10%	-2	0.33µM*
CCCc1nnc(NC(=O)Cc2coc3cc(C)cc(C)c23)s1	·	·	5%	·	·	·
O=C(CCl)NCCCN(C(=O)C(Cl)Cl)c1ccc([N+](=O)[O-])cc1	-1	6.6µM*	28µM*	4%	13	7.4µM*
Cc1ccc(Oc2coc3cc(O)ccc3c2=O)cc1	31*	-11%[0.00184 µM]	-5%	-7%	29	2%
COc1ccc(S(=O)(=O)CCC(=O)NCCc2cccc(C)c2)cc1	-5	·	0%	2%	-9	?
Cc1nn(Cc2ccccc2Cl)c(Cl)c1C(=O)O	6	-23%	8%	·	-4	17%
O=C(Cn1ncc(Cl)c(Cl)c1=O)c1ccc(Cl)cc1	21*	-29%	?	-13%	32*	?
Brc1c(CSc2nc3ccccc3s2)nc2ncccn12	23*	3%	-11%	-4%	43	3.3µM*
O=C(NC1CCCCC1)c1ccc(-c2ccccc2[N+](=O)[O-])o1	44*	156%	-9%	-45%	105*	-26%
COc1ccc(CN2CCCC(C(=O)Nc3cccc(-n4cccn4)c3)C2)cc1 (centres undefined)	-2	?	-10%	-7%	3	-12%
COc1ccccc1NC(=O)CN1CCN(CC(=O)Nc2cc(C)ccc2OC)CC1	-2	?	-8%	0%	-5	31%
O=C(NC1CC1)c1ccc(Cn2c(SCc3cccc(F)c3)nc3cccnc32)cc1	·	·	15%	·	·	·
SMILES	Cycloheximide cs	Pf growth 48h	Sm TGR inh	NS1 function inh	Shiga toxin inh	Pf growth 96h
CCOC(=O)c1nc(-c2ccc(OC)c(OC)c2)cnc1C#N	4	26%	3%	-3%	11	-2%
Cc1ccc(-c2ccc(SCC(=O)c3ccccc3)nn2)cc1	30*	64%	-2%	8%	66	?
O=S(=O)(Nc1c(Br)cc(Br)c2cccnc12)C1CC1	-5	·	·	·	-4	·
COc1ccc2c(CNCCc3ccccc3OC)c(C(=O)O)n(Cc3ccc(F)cc3Cl)c2c1	·	·	-8%	·	·	·
Cc1ccc(CNC(=O)c2ccc(N3CCC4(CC3)CC(c3ccccc3)=NO4)c(N)c2)cc1	2	-13%	4%	20%	-7	33%
O=C(Cn1cc(C(F)(F)F)cc(Cl)c1=O)NCCc1ccccc1	-2	24%	-5%	9%	-11	29%
Cc1cc(Br)c(NC(=O)CCl)c(Br)c1	3	-40%	32µM*	?	-2	?
CC1(C)N=C(N)N=C(N)N1c1cccc(OCc2cccc(N)c2)c1	·	·	·	2%	·	·
CC(C)c1ccc(O)c(NC(=O)c2ncn[nH]2)c1	-2	?	6%	9%	16	-3%
Cc1c(Cl)cccc1NC(=O)Nc1c[nH]c(=O)[nH]c1=O	·	·	-3%	·	·	·
Cc1ccc(-c2nc3ccsc3c(=O)[nH]2)cc1	42*	2.1µM*	7%	-5%	103*	480%
CC1=C(C(=O)Nc2ccccc2)C(c2ccc(C)o2)n2c(s/c(=C\c3ccco3)c2=O)=N1 (centres undefined)	7	13µM*	?	25%	35	?
CCCc1c(C(=O)Nc2cc(C)on2)cnn1-c1ccccc1	-1	?	0%	1%	15	9.3µM*
COc1ccccc1CNC(=O)CCC(=O)N1CC(C)Sc2ccccc21 (centres undefined)	-1	1%	-1%	-23%	-3	37%
COc1ccccc1C(=O)N(Cc1nc(-c2cccc(C)c2)no1)C(C)C	·	·	8%	·	·	·
Cc1oc(-c2cccs2)nc1CS(=O)CC(=O)NCCCOC(C)C (centres undefined)	3	6%	14µM*	7%	-22	2%
CCN(CC)CCCN(Cc1cc2cc(OC)ccc2[nH]c1=O)C(=O)Nc1ccccc1	-5	9.3µM*	-9%	-2%	-3	?
Cc1cc(C)c(OCC(=O)OC(C)C(=O)NC2CC2)c(C)c1 (centres undefined)	1	8%	4%	-17%	-3	2%
COCCN(Cc1ccco1)C(=O)c1cc2c(Cl)nc3ccc(C)cc3c2s1	·	·	-4%	·	·	·
